Measured values: PubChem BioAssay AID1224921 (Broad Institute, 2016)
Among all 1,400 compounds or so, about 350 (25%) were called active. About 2% were inconclusive and are not listed. How the calls were made is not given here. A selection follows. Entries with a potency or affinity are not part of this list.

Test: inhibitors of Clostridioides difficile proliferation – 4-point retest, confirmation (AID 1224921);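 further: plate controls were DMSO wells for no effect and levofloxacin 16 µg/mL wells for full effect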
Details: Clostridioides difficile clinical isolate growth, OD600, 24 h, active compounds read low; at 30 µM unless noted

Max activity, inactive:
C[C@@H]1CN([C@@H](C)CO)C(=O)c2cc(NC(=O)Nc3ccc(C(F)(F)F)cc3)ccc2O[C@@H](C)CCCCO[C@@H]1CN(C)C 6.76% [at 8 µM]
C[C@@H]1CN([C@@H](C)CO)C(=O)c2cc(NC(=O)CCCN(C)C)ccc2O[C@@H](C)CCCCO[C@@H]1CN(C)Cc1ccc(C(F)(F)F)cc1 -16.2% [at 1.95 µM]
C[C@H](CO)N1C[C@H](C)[C@@H](CN(C)Cc2ccc(C(F)(F)F)cc2)OCCCC[C@H](C)Oc2ccc(NC(=O)CCCN(C)C)cc2C1=O 16.3%
C[C@@H]1CN([C@@H](C)CO)C(=O)c2cc(NC(=O)Nc3ccc(C(F)(F)F)cc3)ccc2O[C@@H](C)CCCCO[C@H]1CN(C)C 31.7% [at 8 µM]
CCCN(C)C[C@H]1OCCCC[C@H](C)Oc2ccc(NC(=O)Nc3cccc4ccccc34)cc2C(=O)N([C@@H](C)CO)C[C@H]1C 13.8%
C[C@@H]1CN([C@@H](C)CO)C(=O)c2ccccc2-c2ccccc2CO[C@H]1CN(C)C(=O)CCN(C)C -7.53% [at 0.5 µM]
CO[C@H]1O[C@H](CO)[C@@H](OC(=O)Nc2cccc(F)c2)[C@H](OC(=O)Nc2ccc3c(c2)OCO3)[C@H]1OC(=O)Nc1ccc2c(c1)OCO2 8.7%
C[C@H](CO)N1C[C@H](C)[C@@H](CN(C)CC2CCCCC2)Oc2ccc(NC(=O)Cc3cn(C)c4ccccc34)cc2CC1=O 22.1% [at 1.95 µM]
CCCNC(=O)Nc1ccc2c(c1)C(=O)N(C)C[C@H](OC)[C@H](C)CN(C)[C@@H](C)CO2 -3.68% [at 0.5 µM]
C[C@@H]1CN([C@H](C)CO)C(=O)c2c(c3ccccc3n2C)-c2ccccc2CO[C@@H]1CN(C)C(=O)N[C@H](C)c1ccccc1 9.23% [at 35 µM]
CCCNC(=O)Nc1ccc2c(c1)C(=O)N(C)C[C@@H](OC)[C@@H](C)CN(CC1CCCC1)[C@@H](C)CO2 -4.03% [at 1.95 µM]
O=C(C[C@@H]1CC[C@@H]2[C@H](COC[C@H](O)CN2CC2CCCCC2)O1)NCc1ccc(Cl)cc1 22.4% [at 8 µM]
CO[C@H]1CN(C)C(=O)c2ccc(NC(=O)c3ccc(F)cc3)cc2OC[C@H](C)N(C(=O)CN(C)C)C[C@H]1C -10.1%
O=C(C[C@H]1C[C@H]2c3cc(NC(=O)CC4CC4)ccc3O[C@H]2[C@@H](CO)O1)NCc1cccc(F)c1 -3.04% [at 1.95 µM]
Cc1ccc(-c2ccc3c(c2)O[C@H](CN(C)Cc2ccncc2)[C@H](C)CN([C@H](C)CO)S3(=O)=O)cc1 34.8%
C[C@H](CO)N1C[C@H](C)[C@H](CN(C)Cc2cccc(C(=O)O)c2)OCc2ccccc2-c2c(n(C)c3ccccc23)C1=O -7.45% [at 0.5 µM]
CC1=CC2(CO)C(=O)[C@]3(CO3)[C@H]1[C@H]1[C@]2(C)C=C(CO)C(=O)[C@]12CO2 15.6%
Cc1ccc(F)cc1S(=O)(=O)N[C@@H]1CCN(Cc2ccc(OC(C)C)cc2)C1 34.7% [at 8 µM]
C[C@@H]1CN([C@H](C)CO)C(=O)c2c(c3ccccc3n2C)-c2ccccc2CO[C@H]1CN(C)C(=O)c1ccncc1 18.8%
COc1ccccc1-c1ccc2c(c1)O[C@H](CN(C)C(=O)c1ccccc1)[C@H](C)CN([C@@H](C)CO)S2(=O)=O 42.3%
C[C@H](CO)N1C[C@H](C)[C@@H](CN(C)S(=O)(=O)c2ccsc2)OCc2ccccc2-c2ccccc2C1=O 26.8%
CO[C@@H]1CN(C)C(=O)c2ccc(NS(=O)(=O)CC(F)(F)F)cc2OC[C@@H](C)N(C(=O)NC(C)C)C[C@H]1C 14.6%
Cc1noc(C)c1NC(=O)N(C)C[C@@H]1Oc2ccc(NC(=O)CCCCCC(=O)Nc3ccccc3N)cc2C(=O)N([C@@H](C)CO)C[C@@H]1C -8.05% [at 1.8 µM]
CO[C@H]1CN(C)C(=O)c2cc(NC(=O)NC3CCCCC3)ccc2OC[C@@H](C)N(CCc2ccccc2)C[C@H]1C 25.3%
CC(C)CC#Cc1ccc2c(c1)O[C@H](CN(C)Cc1ccncc1)[C@@H](C)CN([C@H](C)CO)S2(=O)=O 17.5%
C[C@@H]1CN([C@@H](C)CO)C(=O)c2cc(/C=C/c3ccccc3)cnc2O[C@H]1CN(C)C(=O)CN(C)C 18%
COCC#Cc1ccc2c(c1)O[C@@H](CN(C)Cc1ccncc1)[C@@H](C)CN([C@H](C)CO)S2(=O)=O 17.6%
O=C(NCCc1ccccc1)[C@H]1[C@H](CO)[C@H]2Cn3c(cccc3=O)[C@@H]1N2C(=O)C1CC1 -7.04%
C[C@H](CO)N1C[C@H](C)[C@@H](CN(C)Cc2cccnc2)Oc2cc(C#CC3CC3)ccc2S1(=O)=O 21.4%
CCCN1C[C@@H](C)[C@H](OC)CN(C)C(=O)c2cc(NC(=O)c3ccc4c(c3)OCO4)ccc2OC[C@H]1C 14.6% [at 35 µM]
C[C@@H]1CN([C@H](C)CO)C(=O)c2ccccc2-c2ccccc2CO[C@H]1CN(C)C(=O)CCN(C)C -7.05% [at 0.5 µM]
COc1ccc(CN(C)C[C@H]2Oc3ccc(NC(=O)Nc4ccc(C(F)(F)F)cc4)cc3C(=O)N([C@@H](C)CO)C[C@H]2C)cc1 -5.09% [at 0.5 µM]
CO[C@@H]1CN(C)C(=O)c2ccc(NS(=O)(=O)c3ccccc3C)cc2OC[C@H](C)N(S(C)(=O)=O)C[C@H]1C -9.59% [at 8 µM]
CNC[C@@H]1Oc2cc(-c3cccnc3)ccc2S(=O)(=O)N([C@H](C)CO)C[C@H]1C 14.8%
C[C@H]1CN([C@@H](C)CO)C(=O)c2ccccc2-c2ccccc2CO[C@H]1CN(C)S(=O)(=O)c1ccsc1 -19.4%
Cc1ccc(-c2ccc3c(c2)O[C@H](CN(C)Cc2cccnc2)[C@H](C)CN([C@H](C)CO)S3(=O)=O)cc1 17.6%
